Assay results reported in PubChem BioAssay (NCATS).
Inconclusive results are not listed. The source made the active and inactive calls. Calls follow the shape of the dose curve; as a rule, active = well fitted inhibition curve with a large enough effect; inconclusive = small, poorly fitted or top-dose-only effect; inactive = flat fitted curve, though single readings scatter.

Experiments:
[1] = qHTS profiling for inhibitors of Plasmodium falciparum proliferation (AID 504749);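 as to activity, negative = inhibition: 0% = DMSO vehicle and full inhibition = artemisinin control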; as to all read-outs here: nearly all actives have a fitted effect of over 60% in size; conditions: P. falciparum in erythrocytes, SYBR Green DNA, 72 h; for activity, negative = inhibition: at 28.7 µM (top of the series)
In short: (§1)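 Three-day growth assay of blood-stage parasites in erythrocytes (0.3% parasitemia, 2.5% hematocrit) at 37 C, 5% CO2, quantified by SYBR Green DNA staining after overnight detergent lysis.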

3D7 = assay: as above; conditions: P. falciparum in erythrocytes, SYBR Green DNA, 72 h; series mostly up to 28.7 µM
In short: as §1

7G8 = assay: as above; conditions: P. falciparum in erythrocytes, SYBR Green DNA, 72 h; series mostly up to 28.7 µM
In short: as §1

AA1029 = assay: as above; conditions: P. falciparum in erythrocytes, SYBR Green DNA, 72 h; series mostly up to 28.7 µM
In short: as §1

AS120 = assay: as above; conditions: P. falciparum in erythrocytes, SYBR Green DNA, 72 h; series mostly up to 28.7 µM
In short: as §1

ATS189 = assay: as above; conditions: P. falciparum in erythrocytes, SYBR Green DNA, 72 h; series mostly up to 28.7 µM
In short: as §1

CP191 = assay: as above; conditions: P. falciparum in erythrocytes, SYBR Green DNA, 72 h; series mostly up to 28.7 µM
In short: as §1

CP201 = assay: as above; conditions: P. falciparum in erythrocytes, SYBR Green DNA, 72 h; series mostly up to 28.7 µM
In short: as §1

CP203 = assay: as above; conditions: P. falciparum in erythrocytes, SYBR Green DNA, 72 h; series mostly up to 28.7 µM
In short: as §1

CP211 = assay: as above; conditions: P. falciparum in erythrocytes, SYBR Green DNA, 72 h; series mostly up to 28.7 µM
In short: as §1

CP217 = assay: as above; conditions: P. falciparum in erythrocytes, SYBR Green DNA, 72 h; series mostly up to 28.7 µM
In short: as §1

CP237 = assay: as above; conditions: P. falciparum in erythrocytes, SYBR Green DNA, 72 h; series mostly up to 28.7 µM
In short: as §1

ATS95 = assay: as above; conditions: P. falciparum in erythrocytes, SYBR Green DNA, 72 h; series mostly up to 28.7 µM
In short: as §1

C2A = assay: as above; conditions: P. falciparum in erythrocytes, SYBR Green DNA, 72 h; series mostly up to 28.7 µM
In short: as §1

CP185 = assay: as above; conditions: P. falciparum in erythrocytes, SYBR Green DNA, 72 h; series mostly up to 28.7 µM
In short: as §1

CP192 = assay: as above; conditions: P. falciparum in erythrocytes, SYBR Green DNA, 72 h; series mostly up to 28.7 µM
In short: as §1

CP194 = assay: as above; conditions: P. falciparum in erythrocytes, SYBR Green DNA, 72 h; series mostly up to 28.7 µM
In short: as §1

CP215 = assay: as above; conditions: P. falciparum in erythrocytes, SYBR Green DNA, 72 h; series mostly up to 28.7 µM
In short: as §1

CP238 = assay: as above; conditions: P. falciparum in erythrocytes, SYBR Green DNA, 72 h; series mostly up to 28.7 µM
In short: as §1

CP247 = assay: as above; conditions: P. falciparum in erythrocytes, SYBR Green DNA, 72 h; series mostly up to 28.7 µM
In short: as §1
Potency is read from the fitted curve at half-maximal effect.

CCC(=O)c1ccc2c(c1)N(CCCN1CCN(CCO)CC1)c1ccccc1S2
active: Potency ([1]; parasite line A) 10 µM | Potency ([1]; parasite line B) 11.2 µM | Potency (3D7) 10 µM | Potency (7G8) 11.2 µM | Potency (AA1029) 12.6 µM | Potency (AS120) 12.6 µM | Potency (ATS189) 12.6 µM | Potency (CP191) 5.62 µM | Potency (CP201) 15.1 µM | Potency (CP203) 15.1 µM | Potency (CP211) 13.5 µM | Potency (CP217) 8.91 µM | Potency (CP237) 7.94 µM

COC(=O)c1ccccc1O
inactive: activity, negative = inhibition ([1]; parasite line A) -0.0049% | activity, negative = inhibition ([1]; parasite line B) 5.19% | Potency (3D7) | Potency (AA1029) | Potency (AS120) | Potency (ATS189) | Potency (ATS95) | Potency (C2A) | Potency (CP185) | Potency (CP191) | Potency (CP192) | Potency (CP194) | Potency (CP201) | Potency (CP203) | Potency (CP211) | Potency (CP215) | Potency (CP217) | Potency (CP237) | Potency (CP238) | Potency (CP247)

O=P(O)(O)OC[C@H]1O[C@](O)(COP(=O)(O)O)[C@@H](O)[C@@H]1O
inactive: activity, negative = inhibition ([1]; parasite line A) 8.54% | activity, negative = inhibition ([1]; parasite line B) 12.4% | Potency (3D7) | Potency (7G8) | Potency (AA1029) | Potency (AS120) | Potency (ATS189) | Potency (ATS95) | Potency (C2A) | Potency (CP185) | Potency (CP191) | Potency (CP192) | Potency (CP201) | Potency (CP203) | Potency (CP211) | Potency (CP215) | Potency (CP217) | Potency (CP237) | Potency (CP238) | Potency (CP247)

OCCOCCOCCO
active: Potency (CP215) 16.9 µM
inactive: activity, negative = inhibition ([1]; parasite line A) 16.8% | activity, negative = inhibition ([1]; parasite line B) 11.6% | Potency (3D7) | Potency (7G8) | Potency (AA1029) | Potency (AS120) | Potency (ATS189) | Potency (ATS95) | Potency (C2A) | Potency (CP185) | Potency (CP191) | Potency (CP217) | Potency (CP237) | Potency (CP238) | Potency (CP247)

C/C=C/C=C/C(=O)O
inactive: activity, negative = inhibition ([1]; parasite line A) -0.87% | activity, negative = inhibition ([1]; parasite line B) -21% | Potency (3D7) | Potency (7G8) | Potency (AA1029) | Potency (AS120) | Potency (ATS189) | Potency (C2A) | Potency (CP185) | Potency (CP191) | Potency (CP192) | Potency (CP201) | Potency (CP203) | Potency (CP211) | Potency (CP217) | Potency (CP237) | Potency (CP238) | Potency (CP247)

Cc1ccc(S(=O)(=O)O)cc1C
inactive: activity, negative = inhibition ([1]; parasite line A) 8.18% | activity, negative = inhibition ([1]; parasite line B) 4.98% | Potency (3D7) | Potency (7G8) | Potency (AA1029) | Potency (AS120) | Potency (ATS189) | Potency (C2A) | Potency (CP185) | Potency (CP191) | Potency (CP192) | Potency (CP194) | Potency (CP201) | Potency (CP203) | Potency (CP211) | Potency (CP215) | Potency (CP217) | Potency (CP237) | Potency (CP238) | Potency (CP247)

O=C(O[C@H]1CN2CCC1CC2)N1CCc2ccccc2[C@@H]1c1ccccc1
active: Potency (7G8) 5.62 µM
inactive: activity, negative = inhibition ([1]; parasite line A) -23.3% | activity, negative = inhibition ([1]; parasite line B) -19.3% | Potency (3D7) | Potency (AS120) | Potency (ATS189) | Potency (ATS95) | Potency (CP185) | Potency (CP192) | Potency (CP201) | Potency (CP203) | Potency (CP217) | Potency (CP238)

NC(=O)Oc1ccc(Cc2ccccc2)cc1
inactive: activity, negative = inhibition ([1]; parasite line A) 0.685% | activity, negative = inhibition ([1]; parasite line B) 4.41% | Potency (3D7) | Potency (AA1029) | Potency (AS120) | Potency (ATS189) | Potency (ATS95) | Potency (C2A) | Potency (CP185) | Potency (CP191) | Potency (CP192) | Potency (CP194) | Potency (CP201) | Potency (CP203) | Potency (CP211) | Potency (CP215) | Potency (CP217) | Potency (CP237) | Potency (CP238) | Potency (CP247)

O=C(O)CC/C=C\CC[C@@H]1[C@@H](N2CCCCC2)[C@@H](O)C[C@@H]1OCc1ccc(-c2ccccc2)cc1
inactive: activity, negative = inhibition ([1]; parasite line A) 6.82% | activity, negative = inhibition ([1]; parasite line B) 1.98% | Potency (3D7) | Potency (AA1029) | Potency (AS120) | Potency (ATS189) | Potency (ATS95) | Potency (C2A) | Potency (CP185) | Potency (CP192) | Potency (CP194) | Potency (CP201) | Potency (CP211) | Potency (CP215) | Potency (CP217) | Potency (CP238) | Potency (CP247)

C[C@]12CCC(=O)C[C@@H]1CC[C@@H]1[C@@H]2CC[C@]2(C)C=CC[C@@H]12
inactive: activity, negative = inhibition ([1]; parasite line A) -20.9% | activity, negative = inhibition ([1]; parasite line B) -5.73% | Potency (3D7) | Potency (AA1029) | Potency (AS120) | Potency (ATS189) | Potency (ATS95) | Potency (C2A) | Potency (CP185) | Potency (CP191) | Potency (CP192) | Potency (CP194) | Potency (CP201) | Potency (CP203) | Potency (CP211) | Potency (CP215) | Potency (CP217) | Potency (CP238) | Potency (CP247)

CN(C)CCOc1ccc(/C(=C(/CCCl)c2ccccc2)c2ccccc2)cc1
inactive: activity, negative = inhibition ([1]; parasite line A) -4.58% | activity, negative = inhibition ([1]; parasite line B) -0.289% | Potency (3D7) | Potency (AA1029) | Potency (AS120) | Potency (ATS189) | Potency (C2A) | Potency (CP185) | Potency (CP191) | Potency (CP192) | Potency (CP194) | Potency (CP201) | Potency (CP203) | Potency (CP211) | Potency (CP215) | Potency (CP217) | Potency (CP237) | Potency (CP238) | Potency (CP247)

Cc1cc(C)c(NC(=O)C[C@H](CC(=O)O)c2cccc3ccccc23)c(C(=O)N2CCC3(CCCC3)CC2)c1
inactive: activity, negative = inhibition ([1]; parasite line A) 4.74% | activity, negative = inhibition ([1]; parasite line B) -1.81% | Potency (3D7) | Potency (AA1029) | Potency (AS120) | Potency (ATS189) | Potency (ATS95) | Potency (C2A) | Potency (CP185) | Potency (CP191) | Potency (CP192) | Potency (CP194) | Potency (CP201) | Potency (CP211) | Potency (CP215) | Potency (CP217) | Potency (CP237) | Potency (CP238) | Potency (CP247)
